From the supplement of paper PMC4022240 come the findings set out here.

Assay in all cases: peptide microarray binding signal (635 nm), min-max normalized on array (fraction of array maximum); higher = stronger binding
Conditions in all cases: peptide region: H3 11-23

Test [1] has as its target T1, HaloTag-ATRX ADD domain (163-292).
T1 chain: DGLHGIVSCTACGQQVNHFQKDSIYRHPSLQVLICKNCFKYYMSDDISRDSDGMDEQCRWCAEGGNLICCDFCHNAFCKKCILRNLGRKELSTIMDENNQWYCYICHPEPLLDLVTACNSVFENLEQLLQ
The method in brief:
(§1)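 Within each library, mean intensities of triplicate spots were min-max scaled to give the binding signal. The spots were histone 13-mer peptide–cellulose conjugates on nitrocellulose with a Cy3 tracer, blocked overnight at 4°C. They were then probed for 1 h at 4°C using biotin-labelled HaloTag reader fusions (10 nM to 1 μM) with streptavidin-Alexa Fluor 647 or rabbit histone antibodies (1:10,000 to 1:2,000) with anti-rabbit Alexa 647, and scanned at 635 nm for signal and 532 nm for misprints on an Axon GenePix 4000B.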

For test [2], the target named is HaloTag-ING2 PHD (mouse Ing2 200-280). Summed up: as §1
In test [3] the target is anti-H3K4me3 antibody ab8580. The method in brief:
as §1

Test [4] addresses anti-H3K9me3 antibody ab8898. The method in brief:
as §1

Setting [5] is: peptide modifications: H3K14me3, binder concentration: 1:2,000 dilution.
Where [6] appears, read: peptide modifications: H3K14me3, binder concentration: 1:10,000 dilution.
Setting [7] is: peptide modifications: H3K14me3 H3K18me1, binder concentration: 1:2,000 dilution.
The mark [8] stands for this setting: peptide modifications: H3K14me3 H3K18me1, binder concentration: 1:10,000 dilution.
Where [9] appears, read: peptide modifications: H3K14me2 H3R17me1, binder concentration: 1:2,000 dilution.
Where [10] appears, read: peptide modifications: H3K14me2 H3R17me1, binder concentration: 1:10,000 dilution.
The mark [11] stands for this setting: peptide modifications: H3K14me2 H3K18me2, binder concentration: 1:2,000 dilution.
Setting [12] is: peptide modifications: H3K14me2 H3K18me2, binder concentration: 1:10,000 dilution.
The mark [13] stands for this setting: peptide modifications: H3K14me3 H3K18ac, binder concentration: 1:2,000 dilution.
[14] abbreviates: peptide modifications: H3K14me3 H3K18ac, binder concentration: 1:10,000 dilution.
Setting [15] is: peptide modifications: H3K14me2 H3R17me2a, binder concentration: 1:2,000 dilution.
[16] abbreviates: peptide modifications: H3K14me2 H3R17me2a, binder concentration: 1:10,000 dilution.
Setting [17] is: peptide modifications: H3K14me3 H3K18me2, binder concentration: 1:2,000 dilution.
[18] abbreviates: peptide modifications: H3K14me3 H3K18me2, binder concentration: 1:10,000 dilution.
Setting [19] is: peptide modifications: H3K14me2 H3K18me3, binder concentration: 1:2,000 dilution.
Where [20] appears, read: peptide modifications: H3K14me2 H3K18me3, binder concentration: 1:10,000 dilution.
Setting [21] is: peptide modifications: H3K14me2 H3R17me2s, binder concentration: 1:2,000 dilution.
Setting [22] is: peptide modifications: H3K14me2 H3R17me2s, binder concentration: 1:10,000 dilution.
[23] abbreviates: peptide modifications: H3K14me2 H3R17cit, binder concentration: 1:2,000 dilution.
Setting [24] is: peptide modifications: H3K14me2 H3R17cit, binder concentration: 1:10,000 dilution.

± gives the standard deviation.

B1: H3 11-23 T G G Kme3 A P R K Q L A T K (peptide)
chain: TGGKAPRKQLATK
Consider B1, for which the “peptide microarray binding signal” value came to 0.00567 ± 0.0004 in test [1] (peptide modifications: H3K14me3, binder concentration: 50 nM); 0.017 ± 0.0053 in test [1] (peptide modifications: H3K14me3, binder concentration: 500 nM); 0.0115 ± 0.0029 in test [2] (peptide modifications: H3K14me3, binder concentration: 10 nM); 0.0106 ± 0.0035 in test [2] (peptide modifications: H3K14me3, binder concentration: 100 nM); 0.0134 ± 0.0088 in test [3] (setting [5]); 0.0221 ± 0.0092 in test [3] (setting [6]). Moreover, the “peptide microarray binding signal” value was found to be 0.062 ± 0.022 in test [4] (setting [5]) and 0.0336 ± 0.0081 in test [4] (setting [6]).

B2: H3 11-23 T G G Kme3 A P R Kme Q L A T K (peptide)
chain: TGGKAPRKQLATK
B2: the “peptide microarray binding signal” value in test [1] (peptide modifications: H3K14me3 H3K18me1, binder concentration: 50 nM) is 0.00624 ± 0.00027; in test [1] (peptide modifications: H3K14me3 H3K18me1, binder concentration: 500 nM) it was 0.0127 ± 0.00063; in test [2] (peptide modifications: H3K14me3 H3K18me1, binder concentration: 10 nM), 0.0189 ± 0.00082; in test [2] (peptide modifications: H3K14me3 H3K18me1, binder concentration: 100 nM), 0.0235 ± 0.0053; in test [3] (setting [7]), 0.0496 ± 0.0091; in test [3] (setting [8]), 0.0252 ± 0.0028. The “peptide microarray binding signal” value is 0.0621 ± 0.0077 in test [4] (setting [7]) and 0.0203 ± 0.0028 in test [4] (setting [8]).

B3: H3 11-23 T G G Kme2 A P Rme K Q L A T K (peptide)
chain: TGGKAPRKQLATK
Consider B3, for which the “peptide microarray binding signal” value in test [1] (peptide modifications: H3K14me2 H3R17me1, binder concentration: 50 nM) amounted to 0.00417 ± 0.00015; in test [1] (peptide modifications: H3K14me2 H3R17me1, binder concentration: 500 nM), 0.0101 ± 0.00014; in test [2] (peptide modifications: H3K14me2 H3R17me1, binder concentration: 10 nM) it was 0.00483 ± 0.00017; in test [2] (peptide modifications: H3K14me2 H3R17me1, binder concentration: 100 nM), 0.00843 ± 0.0018; in test [3] (setting [9]), 0.00376 ± 0.0005; in test [3] (setting [10]), 0.00211 ± 8.9e-05. Moreover, the “peptide microarray binding signal” value in test [4] (setting [9]) stood at 0.00378 ± 0.00014; in test [4] (setting [10]), 0.00288 ± 8.6e-05.

B4: H3 11-23 T G G Kme2 A P R Kme2 Q L A T K (peptide)
chain: TGGKAPRKQLATK
As to B4, the “peptide microarray binding signal” value in test [1] (peptide modifications: H3K14me2 H3K18me2, binder concentration: 50 nM) was determined as 0.00868 ± 0.00041; in test [1] (peptide modifications: H3K14me2 H3K18me2, binder concentration: 500 nM), 0.0137 ± 0.0018; in test [2] (peptide modifications: H3K14me2 H3K18me2, binder concentration: 10 nM), 0.00555 ± 0.00016; in test [2] (peptide modifications: H3K14me2 H3K18me2, binder concentration: 100 nM), 0.0111 ± 0.00051; in test [3] (setting [11]), 0.0136 ± 0.0033; in test [3] (setting [12]) it was 0.0097 ± 0.0018. The “peptide microarray binding signal” value turned out to be 0.00616 ± 0.00078 in test [4] (setting [11]) and 0.00536 ± 0.00032 in test [4] (setting [12]).

B5: H3 11-23 T G G Kme3 A P R Kac Q L A T K (peptide)
chain: TGGKAPRKQLATK
On to B5, for which the “peptide microarray binding signal” value is 0.00646 ± 0.00042 in test [1] (peptide modifications: H3K14me3 H3K18ac, binder concentration: 50 nM); 0.0102 ± 0.00058 in test [1] (peptide modifications: H3K14me3 H3K18ac, binder concentration: 500 nM); 0.0146 ± 0.00098 in test [2] (peptide modifications: H3K14me3 H3K18ac, binder concentration: 10 nM); 0.032 ± 0.004 in test [2] (peptide modifications: H3K14me3 H3K18ac, binder concentration: 100 nM); 0.06 ± 0.018 in test [3] (setting [13]); 0.0259 ± 0.0059 in test [3] (setting [14]). Also, the “peptide microarray binding signal” value in test [4] (setting [13]) is 0.0686 ± 0.018; in test [4] (setting [14]) it was 0.0246 ± 0.0023.

B6: H3 11-23 T G G Kme2 A P Rme2a K Q L A T K (peptide)
chain: TGGKAPRKQLATK
On to B6, for which the “peptide microarray binding signal” value in test [1] (peptide modifications: H3K14me2 H3R17me2a, binder concentration: 50 nM) was 0.00561 ± 0.00083; in test [1] (peptide modifications: H3K14me2 H3R17me2a, binder concentration: 500 nM), 0.00867 ± 0.00039; in test [2] (peptide modifications: H3K14me2 H3R17me2a, binder concentration: 10 nM) it was 0.00686 ± 0.00028; in test [2] (peptide modifications: H3K14me2 H3R17me2a, binder concentration: 100 nM) it was 0.00893 ± 0.00059; in test [3] (setting [15]) it was 0.00351 ± 0.00056; in test [3] (setting [16]) it was 0.00434 ± 0.00045. Moreover, the “peptide microarray binding signal” value in test [4] (setting [15]) was 0.00379 ± 0.00076; in test [4] (setting [16]), 0.00306 ± 0.00024.

B7: H3 11-23 T G G Kme3 A P R Kme2 Q L A T K (peptide)
chain: TGGKAPRKQLATK
Consider B7, for which the “peptide microarray binding signal” value in test [1] (peptide modifications: H3K14me3 H3K18me2, binder concentration: 50 nM) worked out at 0.0154 ± 0.00095; in test [1] (peptide modifications: H3K14me3 H3K18me2, binder concentration: 500 nM) it was 0.00933 ± 0.00068; in test [2] (peptide modifications: H3K14me3 H3K18me2, binder concentration: 10 nM), 0.0107 ± 0.0026; in test [2] (peptide modifications: H3K14me3 H3K18me2, binder concentration: 100 nM), 0.0194 ± 0.008; in test [3] (setting [17]), 0.0408 ± 0.02; in test [3] (setting [18]) it was 0.0276 ± 0.0038. Besides, the “peptide microarray binding signal” value in test [4] (setting [17]) came out at 0.0775 ± 0.0048; in test [4] (setting [18]), 0.0328 ± 0.0026.

B8: H3 11-23 T G G Kme2 A P R Kme3 Q L A T K (peptide)
chain: TGGKAPRKQLATK
B8: the “peptide microarray binding signal” value in test [1] (peptide modifications: H3K14me2 H3K18me3, binder concentration: 50 nM) is 0.00646 ± 0.00024; in test [1] (peptide modifications: H3K14me2 H3K18me3, binder concentration: 500 nM), 0.009572 ± 8e-05; in test [2] (peptide modifications: H3K14me2 H3K18me3, binder concentration: 10 nM), 0.00859 ± 0.00099; in test [2] (peptide modifications: H3K14me2 H3K18me3, binder concentration: 100 nM), 0.0188 ± 0.0022; in test [3] (setting [19]), 0.54 ± 0.11; in test [3] (setting [20]), 0.4 ± 0.12. The “peptide microarray binding signal” value was found to be 0.0567 ± 0.005 in test [4] (setting [19]) and 0.0291 ± 0.002 in test [4] (setting [20]).

B9: H3 11-23 T G G Kme2 A P Rme2s K Q L A T K (peptide)
chain: TGGKAPRKQLATK
As for B9, the “peptide microarray binding signal” value in test [1] (peptide modifications: H3K14me2 H3R17me2s, binder concentration: 50 nM) is 0.00489 ± 0.00015; in test [1] (peptide modifications: H3K14me2 H3R17me2s, binder concentration: 500 nM), 0.0177 ± 0.0016; in test [2] (peptide modifications: H3K14me2 H3R17me2s, binder concentration: 10 nM), 0.0129 ± 0.0031; in test [2] (peptide modifications: H3K14me2 H3R17me2s, binder concentration: 100 nM), 0.00964 ± 0.0051; in test [3] (setting [21]) it was 0.00034 ± 1e-05; in test [3] (setting [22]), 0.0123 ± 0.0055. Further, the “peptide microarray binding signal” value in test [4] (setting [21]) came to 0.00669 ± 0.0021; in test [4] (setting [22]), 0.00726 ± 0.0002.

B10: H3 11-23 T G G Kme2 A P Rcit K Q L A T K (peptide)
chain: TGGKAPRKQLATK
For B10, the “peptide microarray binding signal” value in test [1] (peptide modifications: H3K14me2 H3R17cit, binder concentration: 50 nM) is 0.00455 ± 0.00063; in test [1] (peptide modifications: H3K14me2 H3R17cit, binder concentration: 500 nM), 0.0129 ± 0.0034; in test [2] (peptide modifications: H3K14me2 H3R17cit, binder concentration: 10 nM), 0.0106 ± 0.0018; in test [2] (peptide modifications: H3K14me2 H3R17cit, binder concentration: 100 nM), 0.0185 ± 0.002; in test [3] (setting [23]), 0.00051 ± 4e-05; in test [3] (setting [24]), 0.0016 ± 4.6e-05. The entries for the “peptide microarray binding signal” value in test [4] (setting [23]) and in test [4] (setting [24]) were 0.00488 ± 0.0014 and 0.00398 ± 0.00058, respectively.
